Data: PubChem BioAssay (NCATS)
Inconclusive results are not listed. Calls of active or inactive are those of the source. Calls come from the whole dose curve; as a rule, active = well fitted inhibition curve with a large enough effect; inconclusive = small, poorly fitted or top-dose-only effect; inactive = flat fitted curve, though single readings scatter.

Legend:
[1] = qHTS profiling for inhibitors of Plasmodium falciparum proliferation (AID 504749); note: nearly all actives have a fitted effect of over 60% in size;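 for activity, negative = inhibition: 0% = DMSO vehicle and full inhibition = artemisinin control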; conditions: P. falciparum in erythrocytes, SYBR Green DNA, 72 h
Summary of the method: (§1)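 Infected RBCs, 0.3% parasitemia/2.5% Hct final; cpd 72 h, 37 C, 5% CO2; lysis buffer with saponin/triton/SYBR Green I, o/n RT dark; FI 485/535; norm. to artemisinin (0.29 uM) and DMSO.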

3D7 = experiment: as above; conditions: P. falciparum in erythrocytes, SYBR Green DNA, 72 h; series mostly up to 28.7 µM
Summary of the method: as §1

7G8 = experiment: as above; conditions: P. falciparum in erythrocytes, SYBR Green DNA, 72 h; series mostly up to 28.7 µM
Summary of the method: as §1

C2A = experiment: as above; conditions: P. falciparum in erythrocytes, SYBR Green DNA, 72 h; series mostly up to 28.7 µM
Summary of the method: as §1

CP191 = experiment: as above; conditions: P. falciparum in erythrocytes, SYBR Green DNA, 72 h; series mostly up to 28.7 µM
Summary of the method: as §1

CP192 = experiment: as above; conditions: P. falciparum in erythrocytes, SYBR Green DNA, 72 h; series mostly up to 28.7 µM
Summary of the method: as §1

CP194 = experiment: as above; conditions: P. falciparum in erythrocytes, SYBR Green DNA, 72 h; series mostly up to 28.7 µM
Summary of the method: as §1

CP185 = experiment: as above; conditions: P. falciparum in erythrocytes, SYBR Green DNA, 72 h; series mostly up to 28.7 µM
Summary of the method: as §1

AS120 = experiment: as above; conditions: P. falciparum in erythrocytes, SYBR Green DNA, 72 h; series mostly up to 28.7 µM
Summary of the method: as §1

ATS189 = experiment: as above; conditions: P. falciparum in erythrocytes, SYBR Green DNA, 72 h; series mostly up to 28.7 µM
Summary of the method: as §1

ATS95 = experiment: as above; conditions: P. falciparum in erythrocytes, SYBR Green DNA, 72 h; series mostly up to 28.7 µM
Summary of the method: as §1

AA1029 = experiment: as above; conditions: P. falciparum in erythrocytes, SYBR Green DNA, 72 h; series mostly up to 28.7 µM
Summary of the method: as §1

[2] = at 28.7 µM (top of the series), parasite line A
[3] = at 28.7 µM (top of the series), parasite line B
[4] = at 12.8 µM (top of the series), parasite line A
[5] = at 12.8 µM (top of the series), parasite line B
Potency is the fitted concentration of half-maximal effect.

CCCCCCCCCCOCC(O)CN (stereo unspecified)
inactive: activity, negative = inhibition [1, 2] -16.8% | Potency (3D7) | Potency (C2A) | Potency (CP191)
active: Potency (7G8) 12.6 µM

CCOC(=O)/C=C(C)/C=C/C=C(C)/C=C/c1c(C)cc(OC)c(C)c1C
active: Potency (7G8) 12.6 µM
inactive: Potency (CP192) | Potency (CP194)

Clc1ccc2c(c1)CCc1cccnc1C2=C1CCNCC1
inactive: activity, negative = inhibition [1, 2] -8.94% | activity, negative = inhibition [1, 3] -21.2% | Potency (C2A) | Potency (CP185)

c1ccc(-c2ccc(C(c3ccccc3)n3ccnc3)cc2)cc1 (stereo unspecified)
active: Potency ([1]; parasite line B) 11.2 µM | Potency (7G8) 2 µM | Potency (AS120) 3.98 µM | Potency (ATS189) 8.91 µM | Potency (CP185) 10 µM | Potency (CP191) 11.2 µM | Potency (CP192) 10.7 µM

CCCCCCCCCCCCCCNCCO
active: Potency ([1]; parasite line A) 10 µM | Potency (7G8) 10 µM | Potency (AS120) 12.6 µM
inactive: Potency (ATS95) | Potency (CP192) | Potency (CP194)

CCCCC(CC)CN=C(N)NC(N)=NCCCCCCN=C(N)NC(N)=NCC(CC)CCCC (stereo unspecified)
active: Potency ([1]; parasite line A) 1 µM | Potency (3D7) 1.58 µM | Potency (7G8) 0.316 µM | Potency (AA1029) 1.41 µM | Potency (AS120) 0.891 µM | Potency (ATS189) 3.16 µM | Potency (ATS95) 1.41 µM | Potency (C2A) 2.24 µM | Potency (CP185) 1.41 µM | Potency (CP191) 1 µM | Potency (CP192) 3.79 µM | Potency (CP194) 1.51 µM

CCCCCCCCCCCCCCCC[N+](C)(C)CCN(Cc1ccc(OC)cc1)c1ncccn1
active: Potency (CP191) 0.794 µM
inactive: activity, negative = inhibition [1, 4] -28.5% | Potency (ATS189) | Potency (CP192) | Potency (CP194)

CN(C)CC/C=C1\c2ccccc2Sc2ccc(Cl)cc21
inactive: Potency (3D7) | Potency (CP192)
active: Potency ([1]; parasite line B) 8.91 µM | Potency (7G8) 12.6 µM | Potency (AS120) 11.2 µM | Potency (ATS95) 11.2 µM

O=C(CCCN1CCC(O)(c2ccc(Br)cc2)CC1)c1ccc(F)cc1
active: Potency (3D7) 5.62 µM | Potency (7G8) 2.82 µM | Potency (ATS95) 3.16 µM

COc1ccc(C2C(=O)c3ccccc3C2=O)cc1
inactive: activity, negative = inhibition [1, 2] 3.83% | Potency (3D7) | Potency (7G8) | Potency (AA1029) | Potency (AS120) | Potency (ATS189) | Potency (ATS95) | Potency (C2A) | Potency (CP185) | Potency (CP191) | Potency (CP192) | Potency (CP194)

Cc1cccc(C)c1NC(=O)CN1CCN(CCCC(c2ccc(F)cc2)c2ccc(F)cc2)CC1
inactive: activity, negative = inhibition [1, 4] -9.2% | activity, negative = inhibition [1, 5] -3.17% | Potency (C2A) | Potency (CP185) | Potency (CP191) | Potency (CP192)
active: Potency (7G8) 4.47 µM | Potency (AS120) 3.98 µM

O=C1[C@H]2CCCC[C@H]2C(=O)N1CCCCN1CCN(c2nsc3ccccc23)CC1
inactive: activity, negative = inhibition [1, 2] -3.99% | activity, negative = inhibition [1, 3] 7.58% | Potency (AA1029) | Potency (AS120) | Potency (ATS189) | Potency (ATS95) | Potency (CP185) | Potency (CP192) | Potency (CP194)

CCN(CC)CCOc1ccc(C(O)(Cc2ccc(Cl)cc2)c2ccc(C)cc2)cc1 (stereo unspecified)
active: Potency (7G8) 5.01 µM | Potency (AA1029) 11.2 µM | Potency (ATS189) 11.2 µM

CN=C(NC#N)Nc1ccc(C2=NNC(=O)CC2C)cc1 (stereo unspecified)
inactive: Potency (CP192) | Potency (CP194)

CC(C)=CCC1C(=O)N(c2ccccc2)N(c2ccccc2)C1=O
inactive: Potency (C2A)

CC(C)N=C(N)/N=C(\N)Nc1ccc(Cl)cc1
inactive: Potency (ATS95) | Potency (C2A) | Potency (CP192)
active: Potency ([1]; parasite line A) 1.12 µM | Potency ([1]; parasite line B) 1.58 µM | Potency (CP191) 1 µM

C=C(CC)C(=O)c1ccc(OCC(=O)O)c(Cl)c1Cl
inactive: Potency (CP192)
active: Potency ([1]; parasite line A) 12.6 µM | Potency (7G8) 14.1 µM | Potency (AS120) 12.6 µM

CC(=O)OCC(=O)[C@@]1(OC(C)=O)[C@@H](C)C[C@H]2[C@@H]3C[C@H](F)C4=CC(=O)C=C[C@]4(C)[C@@]3(F)[C@@H](O)C[C@@]21C
active: Potency (7G8) 8.91 µM
inactive: activity, negative = inhibition [1, 2] -18.2% | Potency (3D7) | Potency (AA1029) | Potency (AS120) | Potency (ATS189) | Potency (C2A) | Potency (CP185) | Potency (CP191) | Potency (CP192) | Potency (CP194)

CNCCC=C1c2ccccc2CCc2ccccc21
active: Potency (7G8) 11.2 µM | Potency (AA1029) 4.47 µM | Potency (ATS95) 5.62 µM
inactive: activity, negative = inhibition [1, 2] -6.28% | Potency (3D7)

CCCOC(C(=O)OC1CCN(C)CC1)(c1ccccc1)c1ccccc1
active: Potency (7G8) 11.2 µM
inactive: activity, negative = inhibition [1, 2] -18.3% | Potency (CP192)

Oc1ccc(O)cc1
active: Potency (3D7) 8.91 µM
inactive: Potency (AA1029) | Potency (ATS189) | Potency (ATS95) | Potency (CP185) | Potency (CP191)

NC(CS)C(=O)O (stereo unspecified)
active: Potency (7G8) 1.78 µM | Potency (AA1029) 15.8 µM | Potency (ATS95) 12.6 µM | Potency (CP191) 10 µM
inactive: Potency (CP185) | Potency (CP192)

C[C@@H]1CN(CCCn2c3ccccc3c3ccccc32)C[C@H](C)N1
inactive: Potency (CP192)
active: Potency ([1]; parasite line A) 10 µM | Potency (7G8) 4.47 µM | Potency (AA1029) 4.47 µM | Potency (AS120) 12.6 µM | Potency (C2A) 11.2 µM | Potency (CP191) 7.08 µM

O=C1OCCN1/N=C/c1ccc([N+](=O)[O-])o1
inactive: Potency (C2A) | Potency (CP192) | Potency (CP194)
active: Potency (7G8) 10 µM | Potency (AA1029) 10 µM

CCOc1ccc(Cc2nccc3cc(OCC)c(OCC)cc23)cc1OCC
inactive: activity, negative = inhibition [1, 5] -21.6% | Potency (7G8) | Potency (AA1029) | Potency (AS120) | Potency (ATS189) | Potency (ATS95) | Potency (C2A) | Potency (CP185) | Potency (CP192)

COC(=O)[C@H]1[C@H]2C[C@H]3c4[nH]c5ccccc5c4CCN3C[C@H]2CC[C@@H]1O
inactive: Potency (CP192) | Potency (CP194)

Oc1c(I)cc(I)c2cccnc12
inactive: Potency (C2A)
